Measured values from PubChem BioAssay (Tox21).
A number with no mark means an inactive call. Records with an inconclusive call do not appear. Where a call stands in place of a potency, no number is given. The source made the active and inactive calls. Unless noted, calls follow the shape of the dose curve; as a rule, active = well fitted curve in the direction sought with a large enough effect in the repeat runs; inconclusive = weak or mixed curves; inactive = no such curve, though single readings can be large; an effect the other way counts as inactive or inconclusive.

Tests used:
[1] = qHTS assay to identify small molecule antagonists of the glucocorticoid receptor (GR) signaling pathway - cell viability counter screen (AID 720693); also: nearly all actives have a fitted effect of over 55% in size
[2] = qHTS assay for identifying genotoxic compounds that show differential cytotoxicity against isogenic chicken DT40 cell lines with known DNA damage response pathways - wild type cell line (AID 743012); also: nearly all actives have a fitted effect of over 60% in size; also: potency is read from the fitted curve at half-maximal effect
Method in brief: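 Parental DNA repair-proficient DT40 cells, 300 per well, were pre-incubated ~0.5 h at 37 C/5% CO2, pin-dosed with compounds in DMSO, then incubated 40 h. Viability was read as CellTiter-Glo luminescence after 30 min at room temperature.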

[3] = qHTS assay to identify small molecule antagonists of the androgen receptor (AR) signaling pathway - cell viability counter screen (AID 743033; also: nearly all actives have a fitted effect of over 45% in size)
[4] = qHTS assay to identify small molecule antagonists of the androgen receptor (AR) signaling pathway using the MDA cell line - cell viability counter screen (AID 743041; also: nearly all actives have a fitted effect of over 45% in size)
Method in brief: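 MDA-kb2 AR-luc cells (MMTV-luciferase, AR/GR responsive) treated with compounds plus R1881 agonist for 16 h at 37C. CellTiter-Fluor added at 15.5 h; fluorescence read after 30 min in the same wells.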

[5] = qHTS assay for identifying genotoxic compounds that show differential cytotoxicity against isogenic chicken DT40 cell lines with known DNA damage response pathways - Rev3 mutant cell line (AID 743014); also: nearly all actives have a fitted effect of over 55% in size
[6] = qHTS assay for identifying genotoxic compounds that show differential cytotoxicity against isogenic chicken DT40 cell lines with known DNA damage response pathways - Rad54/Ku70 mutant cell line (AID 743015); also: nearly all actives have a fitted effect of over 60% in size; also: potency is read from the fitted curve at half-maximal effect
[7] = target: Androgen receptor (Homo sapiens) (UniProt P10275); assay: qHTS assay to identify small molecule antagonists of the androgen receptor (AR) signaling pathway (AID 743035; active = well fitted inhibition curve with a large enough effect in the signal ratio in the repeat runs, not every such curve was filed as active; the % refers to the signal ratio; also: potency is read from the fitted curve at half-maximal effect)
Androgen receptor (Homo sapiens), sequence (P10275 whole entry, looked up): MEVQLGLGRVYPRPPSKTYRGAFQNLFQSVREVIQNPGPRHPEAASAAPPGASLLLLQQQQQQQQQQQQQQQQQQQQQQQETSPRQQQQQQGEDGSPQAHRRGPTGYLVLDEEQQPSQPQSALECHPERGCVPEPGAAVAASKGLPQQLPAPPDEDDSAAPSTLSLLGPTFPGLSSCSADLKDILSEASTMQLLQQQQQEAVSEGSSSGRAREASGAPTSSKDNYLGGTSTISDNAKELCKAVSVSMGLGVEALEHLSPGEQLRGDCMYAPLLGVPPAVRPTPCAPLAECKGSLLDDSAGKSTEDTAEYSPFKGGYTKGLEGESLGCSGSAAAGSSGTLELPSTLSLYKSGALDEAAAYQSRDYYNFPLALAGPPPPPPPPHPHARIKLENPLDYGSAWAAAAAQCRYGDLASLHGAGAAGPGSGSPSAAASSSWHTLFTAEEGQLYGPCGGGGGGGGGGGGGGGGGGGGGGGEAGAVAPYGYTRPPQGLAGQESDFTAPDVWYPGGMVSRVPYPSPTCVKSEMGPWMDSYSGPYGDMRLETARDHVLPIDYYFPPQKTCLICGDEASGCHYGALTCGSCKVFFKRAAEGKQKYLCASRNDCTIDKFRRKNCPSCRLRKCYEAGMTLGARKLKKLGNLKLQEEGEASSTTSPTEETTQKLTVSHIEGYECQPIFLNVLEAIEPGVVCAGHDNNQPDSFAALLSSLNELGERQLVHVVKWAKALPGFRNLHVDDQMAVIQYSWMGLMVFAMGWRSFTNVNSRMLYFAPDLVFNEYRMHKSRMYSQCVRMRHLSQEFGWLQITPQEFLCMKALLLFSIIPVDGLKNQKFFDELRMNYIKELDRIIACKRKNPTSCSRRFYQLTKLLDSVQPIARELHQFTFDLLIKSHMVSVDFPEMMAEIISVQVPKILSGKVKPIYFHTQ
Method in brief: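 HEK293 cells stably carrying a UAS-driven beta-lactamase reporter (AR-UAS-bla GripTite) were plated for 4 h at 37C, then given compound and the agonist R1881 and incubated 16 h. Reporter activity was read by LiveBLAzer B/G FRET fluorescence after 2 h at room temperature.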

[8] = target: Androgen receptor (Homo sapiens) (UniProt P10275); assay: qHTS assay to identify small molecule agonists of the androgen receptor (AR) signaling pathway (AID 743036; active = well fitted activation curve with a large enough effect in the signal ratio in the repeat runs, with a control signal flat, not every such curve was filed as active; the % refers to the signal ratio)
Method in brief: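 AR-UAS-bla HEK293 cells, plated 4 h before dosing, were treated with compound for 16 h at 37C. beta-Lactamase reporter read after 2 h with LiveBLAzer B/G FRET substrate at room temperature.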

[9] = target: Androgen receptor (Homo sapiens) (UniProt P10275); assay: qHTS assay to identify small molecule agonists of the androgen receptor (AR) signaling pathway using the MDA cell line (AID 743040; also: nearly all actives have a fitted effect of over 20% in size)
Method in brief: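 MDA-kb2 breast carcinoma cells carrying MMTV-luciferase (responsive to AR and GR), plated 5 h then treated 16 h with compounds at 37C, 0% CO2. Read-out was ONE-Glo luminescence after 30 min at room temperature.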

[10] = target: Androgen receptor (Homo sapiens) (UniProt P10275); assay: qHTS assay to identify small molecule antagonists of the androgen receptor (AR) signaling pathway using the MDA cell line (AID 743042; also: nearly all actives have a fitted effect of over 55% in size)
Method in brief: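 MDA-kb2 breast carcinoma cells carrying MMTV-luciferase (AR/GR responsive) were co-treated with compounds and the agonist R1881 for 16 h at 37C. Inhibition read as ONE-Glo luminescence; CellTiter-Fluor fluorescence measured in parallel for cytotoxicity.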

SMILES | Potency [1] | Potency [2] | outcome [3] | outcome [4] | Potency [5] | Potency [6] | Potency [7] | outcome [8] | outcome [9] | outcome [10]
CCCCC/C=C/CC(=O)OC | inactive | inactive | inactive | inactive | – | – | – | – | – | –
COC(/C=C(\C)CCC=C(C)C)OC | inactive | – | inactive | – | inactive | inactive | – | – | – | –
CCC(C)(C)C1CCC(=O)CC1 | inactive | inactive | inactive | inactive | – | inactive | inactive | inactive | inactive | inactive
CC1=CC[C@H](CC=O)C1(C)C | inactive | inactive | inactive | inactive | – | inactive | – | – | – | –
C[Si]1(C)N[Si](C)(C)N[Si](C)(C)N1 | inactive | inactive | inactive | inactive | – | inactive | – | – | – | –
FC(F)(F)/C(=N\OCC1OCCO1)c1ccc(Cl)cc1 | inactive | inactive | inactive | – | – | – | – | – | – | –
O=C(Nc1cccc(C2=NCCN2)c1)Nc1cccc(C2=NCCN2)c1 | inactive | 11.9 µM (active) | inactive | inactive | – | 18.8 µM (active) | – | – | – | –
COc1cc([N+](=O)[O-])ccc1N | inactive | inactive | inactive | – | – | inactive | – | inactive | inactive | inactive
CCCCCCCCCCCCCC(=O)OC | inactive | inactive | inactive | inactive | – | – | inactive | inactive | inactive | inactive
CCCCC(CC)COC(=O)c1ccccc1 (configuration not stated) | inactive | inactive | inactive | inactive | inactive | – | – | – | – | –
COc1ccc(OC)c(NC(=O)CC(C)=O)c1 | inactive | inactive | inactive | inactive | – | inactive | – | – | – | –
CCCOC(=O)CCCCC(=O)OCCC | inactive | inactive | inactive | inactive | – | inactive | – | – | – | –
O=C1OC(=O)c2cc(Oc3ccc4c(c3)C(=O)OC4=O)ccc21 | inactive | – | inactive | – | inactive | inactive | inactive | inactive | inactive | inactive
O=C1c2ccccc2-c2ccccc21 | inactive | – | inactive | inactive | inactive | inactive | inactive | inactive | inactive | inactive
CC(C)(C)NCCO | inactive | inactive | inactive | inactive | – | – | – | – | – | –
O=C(CN1CCN(Cc2ccc3c(c2)OCO3)CC1)N1c2ccccc2Sc2ccccc21 | inactive | 13.3 µM (active) | – | inactive | – | 26.6 µM (active) | 26.8 µM (active) | inactive | inactive | inactive
O=C(O)Cc1cccc(-c2cc(CCCCCCc3ccc(O[C@H]4O[C@H](CO)[C@@H](O)[C@H](O)[C@@H]4O)c(-c4cccc(CC(=O)O)c4)c3)ccc2O[C@H]2O[C@H](CO)[C@@H](O)[C@H](O)[C@@H]2O)c1 | inactive | inactive | – | inactive | inactive | – | – | – | – | –

SMILES | Potency [1] | Potency [2] | outcome [3] | outcome [4] | Potency [5] | Potency [6] | Potency [7] | outcome [8] | outcome [9] | outcome [10]
COc1ccc(NS(=O)(=O)c2ccc(N)cc2)nn1 | inactive | inactive | inactive | inactive | – | inactive | – | – | – | –
O=c1cc(O)c(Cl)c[nH]1 | inactive | inactive | inactive | inactive | – | – | – | – | – | –
Cc1nc(C)nc(N2C[C@@H](C)N(c3ccnc([C@@H](C)O)n3)[C@@H](C)C2)n1 | inactive | inactive | inactive | inactive | – | – | – | – | – | –
O=S1(=O)CCCC1 | inactive | inactive | inactive | inactive | – | inactive | – | – | – | –
CCC(CO)CO | inactive | inactive | inactive | inactive | – | inactive | – | – | – | –
CCCCCCCCCCCCC | inactive | inactive | – | inactive | inactive | – | – | – | – | –
Nc1cc(C(=O)O)ccc1Cl | inactive | – | inactive | inactive | inactive | inactive | inactive | inactive | inactive | inactive
CN[C@@H]1[C@@H](O)[C@@H](O[C@@H]2[C@H](O)[C@H](O[C@H]3OC(CN)=CC[C@H]3N)[C@@H](N)C[C@H]2N)OCC1(C)O (some centres not stated) | – | inactive | inactive | inactive | inactive | inactive | – | – | – | –
NC(=O)C1(N2CCCCC2)CCN(CCCC(=O)c2ccc(F)cc2)CC1 | inactive | – | inactive | inactive | – | – | – | – | – | –
CC(=O)OCC(=O)[C@@]1(O)[C@H](OC(C)=O)C[C@H]2[C@@H]3CCC4=CC(=O)C=C[C@]4(C)[C@@]3(F)[C@@H](O)C[C@@]21C | inactive | – | inactive | inactive | – | – | – | – | – | –
c1ccc(CNc2ncnc3nc[nH]c23)cc1 | inactive | – | inactive | inactive | – | 48.6 µM (active) | – | – | – | –
CCCCCCCCCCCCC1CO1 (configuration not stated) | inactive | – | inactive | inactive | – | – | – | – | – | –
CCCCCC1Nc2cc(C(F)(F)F)c(S(N)(=O)=O)cc2S(=O)(=O)N1 (configuration not stated) | inactive | – | inactive | inactive | inactive | inactive | – | – | – | –
C[C@@H]1C[C@H]2[C@@H]3C[C@H](F)C4=CC(=O)C=C[C@]4(C)[C@@]3(F)[C@@H](O)C[C@]2(C)[C@@]1(O)C(=O)CO | inactive | – | – | inactive | – | – | – | – | – | –
CCOC(=O)CC(CC(=O)OCC)(OC(C)=O)C(=O)OCC | inactive | – | inactive | inactive | inactive | – | – | – | – | –
C1CCN2C[C@@H]3C[C@@H](CN4CCCC[C@@H]34)[C@H]2C1 | – | inactive | inactive | inactive | inactive | – | – | – | – | –
